PubChem BioAssay (EPA / NIEHS)
Activity calls are given as the source filed them. The calls were made as follows: active = hit-call score of the fitted dose curve at least 0.9, where 1 is the maximum; inactive = score below 0.9.

Assay: CCTE_Shafer_MEA_acute_per_network_burst_electrodes_number_mean: CCTE's Neural Acute Assay for Mean Number of Electrodes in a Network Burst, Shafer Lab (AID 2284021);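 also: curves fitted for decreases only so hits reduce electrodes per burst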
How it was run: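 Rat primary cortical neurons on 16-electrode MEA wells were recorded 40 min at baseline on DIV 13 or 15, then 40 min after compound (0.03-40 uM), at 37 C. Value is percent change per well, fitted in loss direction versus DMSO.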

outcome, inactive:
OCC(CO)n1cnc(-c2ccc(F)cc2)c1-c1ccnc(Oc2ccccc2)n1
Cc1c(C)c2c(c(C)c1O)CCC(C)(COc1ccc(CC3SC(=O)NC3=O)cc1)O2 (stereo not given)
CC(C)COC(=O)CCCCC(=O)OCC(C)C
NC(=Nc1ccccc1)Nc1ccccc1
CSc1ccc(Oc2ccc(S(N)(=O)=O)cc2CN(C)C)cc1C
CC1=C(C)S(=O)(=O)CCS1(=O)=O
CCN(CC)CCOc1ccc(C(=C(Cl)c2ccccc2)c2ccccc2)cc1
COc1ccc(OC(F)(F)F)cc1CN[C@H]1CCCN[C@H]1c1ccccc1
O=C(O)CN(CC(=O)O)CC(=O)O
Cc1ccc(C(C)(C)C)c(O)c1
CN(C)CCCN1c2ccccc2Sc2ccc(Cl)cc21
CCc1cc(C2=C(C(=O)O)N(c3ccccc3C(F)(F)F)S(=O)(=O)c3ccccc32)cc2c1OCO2
CCCCC(CC)COP(=O)(OCC(CC)CCCC)OCC(CC)CCCC (stereo not given)

AC50, active:
CN(C)C(=O)NC1(c2ccccc2)CCN(CCC[C@]2(c3ccc(Cl)c(Cl)c3)CCCN(C(=O)c3ccccc3)C2)CC1 2.99 µM
Cc1cc(Cc2ccc(N)c(C)c2)ccc1N 29.9 µM

Assay: CCTE_Shafer_MEA_acute_network_burst_percentage: CCTE's Neural Acute Assay for Percentage of Network Bursts, Shafer Lab (AID 2284022);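 also: curves fitted for loss so actives lower network burst percentage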
How it was run: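 Primary rat cortical neurons on 16-electrode MEA wells, treated on DIV 13 or 15 with compound (0.03-40 uM); 40-min baseline and 40-min post-exposure recordings at 37 C. Value is percent change in spikes within network bursts versus baseline, DMSO negative control.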

outcome, inactive:
OCC(CO)n1cnc(-c2ccc(F)cc2)c1-c1ccnc(Oc2ccccc2)n1
Cc1c(C)c2c(c(C)c1O)CCC(C)(COc1ccc(CC3SC(=O)NC3=O)cc1)O2 (stereo not given)
CC(C)COC(=O)CCCCC(=O)OCC(C)C
NC(=Nc1ccccc1)Nc1ccccc1
CSc1ccc(Oc2ccc(S(N)(=O)=O)cc2CN(C)C)cc1C
CC1=C(C)S(=O)(=O)CCS1(=O)=O
CCN(CC)CCOc1ccc(C(=C(Cl)c2ccccc2)c2ccccc2)cc1
O=C(O)CN(CC(=O)O)CC(=O)O
Cc1ccc(C(C)(C)C)c(O)c1
CN(C)CCCN1c2ccccc2Sc2ccc(Cl)cc21
CCc1cc(C2=C(C(=O)O)N(c3ccccc3C(F)(F)F)S(=O)(=O)c3ccccc32)cc2c1OCO2
CCCCC(CC)COP(=O)(OCC(CC)CCCC)OCC(CC)CCCC (stereo not given)

AC50, active:
CN(C)C(=O)NC1(c2ccccc2)CCN(CCC[C@]2(c3ccc(Cl)c(Cl)c3)CCCN(C(=O)c3ccccc3)C2)CC1 7.5 µM
Cc1cc(Cc2ccc(N)c(C)c2)ccc1N 29.6 µM
COc1ccc(OC(F)(F)F)cc1CN[C@H]1CCCN[C@H]1c1ccccc1 3.09 µM
